Test results from PubChem BioAssay (NCI).
About 83,000 compounds went through this panel and 20% of them were active in at least one assay; those are over-represented in the sample as a whole.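 Each cell line was grown in a 96-well plate and treated with one concentration of compound for 48 hours. Values below 10 were considered active.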 Unmarked numbers belong to inactive results. Calls of active or inactive are those of the source.

Legend:
Assay in all cases: NCI-60 one-dose screen, 48 h (100 = growth as untreated, 0 = no growth, -100 = all killed)
Conditions in all cases: 10 µM
SK-MEL-2 melanoma = system: SK-MEL-2 melanoma
SN12C renal = system: SN12C renal
UO-31 renal = system: UO-31 renal
TK-10 renal = system: TK-10 renal
ACHN renal = system: ACHN renal
CCRF-CEM leukemia = system: CCRF-CEM leukemia
MOLT-4 leukemia = system: MOLT-4 leukemia
EKVX NSCLC = system: EKVX NSCLC
CAKI-1 renal = system: CAKI-1 renal
A498 renal = system: A498 renal

Compound	growth (SK-MEL-2 melanoma)	growth (SN12C renal)	growth (UO-31 renal)	growth (TK-10 renal)	growth (ACHN renal)	growth (CCRF-CEM leukemia)	growth (MOLT-4 leukemia)	growth (EKVX NSCLC)	growth (CAKI-1 renal)	growth (A498 renal)
Cc1ccc(C2=NN(c3ccc(S(C)(=O)=O)cc3)C(=O)CC2)cc1	6.35% (active)	39.7%	41.1%	67%	54.5%	14.9%	20%	–	–	–
COc1ccc(-c2nn(-c3cccc(Cl)c3)cc2C=C(C#N)C#N)cc1	-39.4% (active)	10.4%	11.9%	-3.05% (active)	9.38% (active)	-27.3% (active)	-45.9% (active)	–	–	–
C#C[C@]1(O)CCC2C3CCc4cc(OC5CCCC5)ccc4C3CC[C@@]21C (some centres undefined)	–	70.9%	72.5%	86.9%	73.3%	85.4%	59.8%	86.3%	42%	85.1%
CCN(CC)CCCC(C)N=C(C1=C(C(=NC(C)CCCN(CC)CC)c2cccc(OC)c2)C(=O)NC1=O)c1cccc(OC)c1 (centres undefined)	-53.7% (active)	–	-97.2% (active)	-31.1% (active)	-64% (active)	-21.4% (active)	-15.7% (active)	–	-57.9% (active)	18.7%
CO[C@H]1CC(O[C@@H]2/C(C)=C/C[C@@H]3C[C@@H](C[C@]4(C=C[C@H](C)[C@@H](C5CCCCC5)O4)O3)OC(=O)[C@@H]3C=C(C)[C@@H](O)[C@H]4OC/C(=C\C=C\[C@@H]2C)[C@]43O)O[C@@H](C)C1O[C@H]1C[C@H](OC)[C@@H](O)[C@H](C)O1 (some centres undefined)	–	-79.1% (active)	-98.4% (active)	-85.5% (active)	-100% (active)	-44.1% (active)	-58.2% (active)	-94.3% (active)	-94.6% (active)	-80.3% (active)
CC(=O)[C@@]12O[C@](C)(c3ccccc3)O[C@@H]1CC1C3CCC4=CC(=O)CC[C@]4(C)C3CC[C@@]12C (some centres undefined)	–	84%	51.6%	88.2%	69.3%	73.1%	23.7%	63.5%	47.5%	68.2%
CC(C)C[C@H](NC(=O)Cn1cccc(CNC(=O)c2ccccc2)c1=O)B(O)O	7.34% (active)	–	50.9%	16.8%	24.5%	2.66% (active)	-7.9% (active)	–	–	-12.2% (active)
O=C(Nc1ccc(OCc2nnc(-c3ccc(Cl)cc3)o2)c(F)c1)Nc1ccc(Cl)c(C(F)(F)F)c1	-20.2% (active)	–	–	15.5%	0.519% (active)	4.05% (active)	-1.55% (active)	–	13.3%	-23.7% (active)
Clc1ccc2c(c1)C(N1CCNCC1)=Nc1ccccc1O2	–	57.8%	28.3%	64.9%	46%	58.5%	20%	64.6%	36.5%	25.2%
CCCCCOC(=O)Nc1nc(=O)n(C2O[C@H](C)[C@@H](O)[C@H]2O)cc1F (some centres undefined)	–	99.5%	82.1%	98.5%	99.6%	96.7%	103%	99.2%	90.5%	82.3%
O=c1[nH]c(=O)n(C2C[C@H](O)[C@@H](CO)O2)cc1C(F)(F)F (some centres undefined)	–	110%	89.7%	104%	106%	95%	70.2%	109%	96.3%	118%
C=C(NC(=O)C(=C)NC(=O)c1csc(C2=NC3c4csc(n4)C4NC(=O)c5csc(n5)C(C(C)(O)C(C)O)NC(=O)C5CSC(=N5)C(=CC)NC(=O)C(C(C)O)NC(=O)c5csc(n5)C3(CC2)NC(=O)C(C)NC(=O)C(=C)NC(=O)C(C)NC(=O)C(C(C)CC)NC2C=Cc3c(C(C)O)cc(nc3C2O)C(=O)OC4C)n1)C(N)=O (centres undefined)	–	25.6%	64.7%	27.7%	23.6%	-10.1% (active)	-36.9% (active)	72.2%	71.4%	-41.5% (active)
C[C@@H](O)[C@H]1C(=O)N2C(C(=O)O)=C(SCCN=CN)C[C@H]12	–	2.27% (active)	-50.4% (active)	-0.459% (active)	-30.6% (active)	4.2% (active)	-13.9% (active)	7.62% (active)	-28.2% (active)	-36.4% (active)
C[C@]12CC[C@@H]3c4ccc(OS(=O)(=O)O)cc4CC[C@H]3[C@@H]1CC[C@@H]2NS(=O)(=O)c1ccc(-c2ccccc2)cc1	–	68.7%	40.8%	93.3%	47.7%	–	31.4%	–	66.2%	85.1%
CCCCC(CC)CN=C(N)NC(N)=NCCCCCCN=C(N)NC(N)=NCC(CC)CCCC (centres undefined)	–	-85.3% (active)	4.54% (active)	-15.3% (active)	4.41% (active)	-54% (active)	-73.7% (active)	-80.9% (active)	-17.3% (active)	-31.3% (active)
